Measurements published in PubChem BioAssay AID2117 (The Scripps Research Institute Molecular Screening Center, 2009).
Active and inactive are the calls of the source. How the calls were made is not given here.

These compounds were tested on VP16 (assay: LXR, FXR and VP16 reporter activity, cell-based, luciferase reporter, ROR modulator project, late-stage follow-up (AID 2117)). Conditions: cell-based luciferase reporter panel, at 10 µM; fold change: max fold change; inhibition: stronger effect = higher value.

| Compound | fold change | inhibition |
| --- | --- | --- |
| CC(C)(C)c1ccc(S(=O)(=O)Nc2ccc(C(O)(C(F)(F)F)C(F)(F)F)cc2)cc1 | 0.9 | 10% (inactive) |
| COc1cccc(S(=O)(=O)Nc2ccc(C(O)(C(F)(F)F)C(F)(F)F)cc2)c1 | 0.91 | 9% (inactive) |
| O=S(=O)(Nc1ccc(C(O)(C(F)(F)F)C(F)(F)F)cc1)c1cccc2ccccc12 | 0.95 | 5% (inactive) |
| COC(=O)c1sccc1S(=O)(=O)Nc1ccc(C(O)(C(F)(F)F)C(F)(F)F)cc1 | 0.94 | 6% |
| O=S(=O)(Nc1ccc(C(O)(C(F)(F)F)C(F)(F)F)cc1)c1ccc(Cl)c2nonc12 | 0.61 | 39% (inactive) |
| O=S(=O)(Nc1ccc(C(O)(C(F)(F)F)C(F)(F)F)cc1)c1cccc2cccnc12 | 1.03 | 0% (inactive) |
